This test concerns the target AMP-activated protein kinase, AMPK (Homo sapiens) (UniProt P54646+O43741+P54619+Q9UGJ0+Q9Y478+Q13131+Q9UGI9). The test can be described thus: AMP-dependent Kinase enzyme assay. An in vitro enzyme assay that detects ADP turnover that is directly proportional to AMPK activity. This uses naive AMPK that is activated during the assay with MK-8722. It counts as functional. Also on record: scale not given: direction of the effect not stated beside the values. The following applies: 30 µM.
Turning to `O=C(COc1ccc(-n2cccn2)nn1)N1CCCC1`, the Percent Effect amounted to 3.54%. To `Cc1ccc(CNc2ccn(CCC(N)=O)n2)c(Br)c1` belongs 1.48%. To `COc1ccc(-n2cccn2)c(CN2CCOCC(CN(C)C)C2)c1` (centres undefined) belongs 1.67%; to `CC(C)(C)NC(=O)CNc1ccc(Br)cn1`, 7.07%. For `Cc1c(C(=O)NCCC(=O)N2CCCC2)cccc1-c1ccccn1` the value was 13.9%; for `CCC(=O)NC(CC)c1ccccc1C` (centres undefined), 7.08%; for `CC(CCc1ncnn1Cc1cccc(Cl)c1)N1CCCC1` (centres undefined), 7.16%. Consider `Nc1nccnc1C(=O)NC1CCN(Cc2ccccc2)C1` (centres undefined), for which the Percent Effect was 7.89%.

With `Cc1nnc2n1CCN(C(=O)C(C)Oc1ccc(C#N)cc1)C2` (centres undefined), the Percent Effect is 13%. Regarding `CN(C)c1ccc(CN2CCN(c3ccc(C#N)cc3)C(=O)C2)cn1`, the Percent Effect is -0.161%. To `O=C(NCc1cc(Br)cs1)Nc1cn[nH]c1` belongs -0.469%; to `Cc1ccc(CNCc2cccc(NC(=O)CCN3CCOCC3)c2)s1`, -4.09%; to `COCCN1C[C@@H](C(=O)O)[C@H](c2ccccc2C)C1`, -1.51%. For `Cc1ncc2c(n1)CN(Cc1nc(-c3ccsc3)oc1C)CC2` the value was -40.6%.

On to `O=C(c1cnnn1-c1ccccc1)N1CCCC(c2ccn[nH]2)C1` (centres undefined), for which the Percent Effect is -5.43%. For `CC(C)c1ccc(S(=O)(=O)NC2CCN(CC(F)(F)F)C2)cc1` (centres undefined) the value was 8.13%. For `CN(Cc1noc(C2CC2)n1)C1CCN(CCn2cccn2)C1` (centres undefined) the value was 5.76%. To `Cc1ccccc1-n1cc(CN(C)C[C@@H]2CCCN3CCCC[C@H]23)cn1` belongs -2.73%; to `CCC[C@H]1CN(Cc2cc(C#N)n(C)c2C)C[C@@H]1N(C)C`, 2.21%; to `Cc1cc(CN(C)c2nc(-c3ccco3)nc3c2CCN(C)CC3)on1`, 6.52%.

On to `Cc1cc(CN(C)Cc2csc(-c3cccs3)n2)n[nH]1`, for which the Percent Effect stood at 6.79%. With `CC(=O)c1ccc(-c2cnn(CC(=O)Nc3ccnn3C)c2)nc1`, the Percent Effect is 6.15%. As for `Cc1ccc(S(=O)(=O)N(C)CC(C)O)c(F)c1` (centres undefined), the Percent Effect was 8.59%. To `O=C(CCn1ccnc1)N1CC[C@H](Oc2ccc(F)cc2)[C@@H](O)CC1` belongs 20.9%; to `Cc1cc(C2CCCN(CCc3ccc4c(c3)CCO4)C2)n[nH]1` (centres undefined), 3.65%; to `CC(=O)N[C@H]1CCO[C@@H](c2cccc(NC(=O)c3cccc(F)c3)c2)C1`, 6.73%. For `CCN(Cc1cn(CC2CCNCC2)nn1)CC1CCCO1` (centres undefined) the value was 4.72%. For `CN(C)CC(=O)NC1CC(C)(C)Cc2nc(C(C)(C)C)ncc21` (centres undefined) the value was -0.385%; for `Cc1ccc(C2(O)CCN(C(=O)CCn3c(C)cccc3=O)CC2)nc1`, -22.2%; for `CCCOc1ccc(Cl)cc1CNc1ncnc2oc(C)nc12`, 0.0102%. For `C[C@@H](N)C(=O)N1CCC(c2[nH]ncc2-c2ccccc2)CC1`, the Percent Effect is -8.89%. To `Cc1cnn(C2CN(CC(O)COc3ccc(C#N)cc3)C2)c1` (centres undefined) belongs -78.4%. To `CCOC(=O)c1n[nH]cc1CN1CCCC(N(C)Cc2ccccc2)C1` (centres undefined) belongs -0.954%.

`CCN1CCN(C(=O)C2CCOC2)c2ccccc21` (centres undefined): the Percent Effect is -4.37%. As to `CCCOc1cc(CNC(=O)Nc2ccccn2)ccn1`, the Percent Effect was found to be 7.59%. Turning to `Cc1noc(CCCC(=O)N2CCNC(=O)C2)n1`, the Percent Effect was -2.32%. To `CCOc1cc(F)ccc1NC1CCN(CC(F)(F)F)C1=O` (centres undefined) belongs -28.4%; to `CCC(=O)N(c1ccc(C(=O)OC)cc1C)C(C)C`, -4.13%; to `CC(C)Cc1cc(CNC(=O)c2cccc3c2OCC3)no1`, 3.36%.

Source of the values: ChEMBL document CHEMBL3988442, “University of Dundee, Small-Polar-MMV Screening Library” (2021).
